A short description of assay [1]: rapamycin-like changes in RPL19A-GFP expression – cell-based, S. cerevisiae, multiplex flow cytometry, primary screen (AID 1862; in the data active means percent of DMSO control GFP below about 86%;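 further: lower values mimic rapamycin by blocking the RPL19A rise seen in DMSO cells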). As to conditions: S. cerevisiae RPL19A-GFP strain, flow cytometry fluorescence, 3 h; at 10 µM; stronger effect = lower value. A general note: A flow cytometer gives signals particle by particle.
Assay [2] can be described thus: TOR pathway GLN3 branch reporter MEP2-GFP changes – S. cerevisiae, multiplex flow cytometry, primary screen (AID 1867;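 active means GFP response, as percent of the DMSO control, above the screen-wide mean plus 3 SD, about 139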;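 further: median GFP channel fluorescence of barcode-gated MEP2-GFP cells measured by flow cytometry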). As to conditions: S. cerevisiae MEP2-GFP strain, 3 h, at 10 µM, stronger effect = higher value, 100% means same as DMSO wells.
The nature of assay [3]: TOR pathway RTG branch CIT2 reporter changes – S. cerevisiae, GFP fusion, multiplex flow cytometry, primary screen (AID 1870;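 active means percent response above a set limit, the screen-wide mean plus 3 SD, cut at about 130% in these data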;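 further: barcoded CIT2-GFP strain pooled with four other GFP strains with rapamycin as positive control; median GFP fluorescence per well over plate mean of DMSO wells so 100% = DMSO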). As to conditions: S. cerevisiae CIT2-GFP expression, 3 h, at 10 µM, stronger effect = higher value.
Assay [4] is described as follows: TOR pathway LAP4-GFP level changes – S. cerevisiae, multiplex flow cytometry, primary screen (AID 1873;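 active means GFP signal, as percent of the solvent control, above the screen mean plus 3 SD, about 149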). As to conditions: S. cerevisiae LAP4-GFP expression, 3 h, at 10 µM, stronger effect = higher value.
The nature of assay [5]: yeast AGP1-GFP level changes, GLN3 branch – cell-based, multiplex flow cytometry, S. cerevisiae, primary screen (AID 1887;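 active means GFP signal above the screen-wide mean plus 3 SD, that is over about 124.5% of the solvent control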;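 further: AGP1-GFP fusion strain of S. cerevisiae within a five-strain barcoded multiplex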). As to conditions: 3 h, at 10 µM, stronger effect = higher value.
Assay [6] is described as follows: reduced mouse 2C T cell binding to pMHC/ICAM-1 vesicles – MLPCN validation set, flow cytometry, LFA-1/ICAM-1 modulator project, pilot screen (AID 2523).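 On vesicle binding response: mean PE anti-B7-1 fluorescence of CD8+ cells relative to row control; 100% = QL9-loaded vesicles with DMSO vehicle in the same plate row.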 As to conditions: 2C mouse CD8+ T cells, at 7 µM, stronger effect = lower value; double positive events: measured here: CD8+/vesicle+ event percentage.
The target in assay [7] is Integrin beta-1 (Homo sapiens) + Integrin alpha-4 (Homo sapiens) (UniProt P13612+P05556). In words: alpha4beta1 integrin LIBS antibody binding reduction – U937 cells, HUTS-21 mAb, flow cytometry, validation set, VLA-4 allosteric modulator project, pilot screen (AID 2674;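 active means inhibition above 50%, about 3 SD of the validation set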;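 further: antibody binding induced by the VLA-4 ligand LDV present at three times its Kd; 0% = LDV ligand with antibody and no compound and 100% = antibody without LDV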). As to conditions: HUTS-21 LIBS mAb binding, at 6.7 µM, stronger effect = higher value, binding induced by LDV ligand.
Integrin beta-1 (Homo sapiens) + Integrin alpha-4 (Homo sapiens), sequence (P05556 whole entry, looked up): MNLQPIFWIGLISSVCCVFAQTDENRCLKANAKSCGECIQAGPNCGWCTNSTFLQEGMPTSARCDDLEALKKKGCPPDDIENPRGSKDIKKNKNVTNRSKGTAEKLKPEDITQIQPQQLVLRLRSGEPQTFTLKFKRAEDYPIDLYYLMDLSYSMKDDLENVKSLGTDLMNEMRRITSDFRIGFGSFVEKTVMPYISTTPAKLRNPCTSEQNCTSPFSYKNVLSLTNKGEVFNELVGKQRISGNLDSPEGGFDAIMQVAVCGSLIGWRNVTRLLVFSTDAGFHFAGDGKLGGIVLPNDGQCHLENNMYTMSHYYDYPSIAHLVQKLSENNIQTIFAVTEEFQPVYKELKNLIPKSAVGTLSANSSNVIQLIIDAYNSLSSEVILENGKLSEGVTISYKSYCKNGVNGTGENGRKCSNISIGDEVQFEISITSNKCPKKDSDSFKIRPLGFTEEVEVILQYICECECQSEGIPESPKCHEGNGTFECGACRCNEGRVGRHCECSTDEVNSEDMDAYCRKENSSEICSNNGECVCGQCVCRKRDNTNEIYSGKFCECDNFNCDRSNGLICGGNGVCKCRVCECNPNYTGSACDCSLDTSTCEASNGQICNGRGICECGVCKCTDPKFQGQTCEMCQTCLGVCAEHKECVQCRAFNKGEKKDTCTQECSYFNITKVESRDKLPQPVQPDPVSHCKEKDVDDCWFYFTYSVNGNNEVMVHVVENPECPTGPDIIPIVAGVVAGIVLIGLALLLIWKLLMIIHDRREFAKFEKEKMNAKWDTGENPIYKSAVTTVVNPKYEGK
Integrin beta-1 (Homo sapiens) + Integrin alpha-4 (Homo sapiens), sequence (P13612 whole entry, looked up): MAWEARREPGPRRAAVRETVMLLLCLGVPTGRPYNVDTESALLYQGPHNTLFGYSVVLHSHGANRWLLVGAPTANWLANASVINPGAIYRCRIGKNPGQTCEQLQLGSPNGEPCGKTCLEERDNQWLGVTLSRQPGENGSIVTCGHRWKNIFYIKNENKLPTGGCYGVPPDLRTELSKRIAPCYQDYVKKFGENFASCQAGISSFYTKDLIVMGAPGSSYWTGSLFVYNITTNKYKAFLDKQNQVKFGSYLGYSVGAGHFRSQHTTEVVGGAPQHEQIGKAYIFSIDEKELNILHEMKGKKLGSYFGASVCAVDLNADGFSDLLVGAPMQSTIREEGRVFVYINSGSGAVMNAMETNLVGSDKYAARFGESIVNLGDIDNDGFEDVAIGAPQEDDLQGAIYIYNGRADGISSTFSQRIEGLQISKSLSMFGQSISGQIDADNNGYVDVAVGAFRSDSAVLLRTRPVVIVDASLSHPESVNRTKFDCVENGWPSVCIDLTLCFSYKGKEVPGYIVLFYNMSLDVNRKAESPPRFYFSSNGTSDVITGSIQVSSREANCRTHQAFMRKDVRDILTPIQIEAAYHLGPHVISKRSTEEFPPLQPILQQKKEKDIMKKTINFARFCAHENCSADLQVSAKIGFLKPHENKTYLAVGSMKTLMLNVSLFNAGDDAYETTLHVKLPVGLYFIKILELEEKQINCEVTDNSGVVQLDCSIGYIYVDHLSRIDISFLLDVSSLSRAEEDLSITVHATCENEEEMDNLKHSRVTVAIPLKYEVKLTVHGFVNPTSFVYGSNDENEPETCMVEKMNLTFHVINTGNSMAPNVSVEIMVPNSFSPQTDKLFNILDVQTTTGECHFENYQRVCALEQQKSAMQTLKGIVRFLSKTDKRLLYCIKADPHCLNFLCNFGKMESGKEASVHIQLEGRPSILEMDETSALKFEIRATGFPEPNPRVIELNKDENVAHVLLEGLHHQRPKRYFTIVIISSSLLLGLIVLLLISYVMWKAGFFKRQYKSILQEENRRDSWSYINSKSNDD

Assay [8] in a line: calorie-restriction mimetic ROS inhibitors, yeast – validation compound set, pilot screen (AID 2706;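 active means superoxide response below 65% of plate, a cut near 3 SD across the whole screen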;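 further: yeast exposed to compound for one week at 30 degrees C before staining; 100% = mean of all compound wells on the same plate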). As to conditions: S. cerevisiae aging, superoxide DHE fluorescence; at 10 µM; stronger effect = lower value.
For assay [9], the target named is Beta-adrenergic receptor kinase 1 (Homo sapiens) (UniProt P25098). In words: GRK2 binders displacing RNA aptamer, biochemical, validation, human GRK2, bead flow cytometry (AID 488806;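 active means aptamer binding inhibition above 30%, about 3 SD of noise from non-fluorescent compounds; inactive means inhibition at or below 30%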). As to conditions: bead-bound GRK2, FAM-aptamer displacement, at 10 µM, stronger effect = higher value.
Beta-adrenergic receptor kinase 1 (Homo sapiens), sequence (P25098 whole entry, looked up): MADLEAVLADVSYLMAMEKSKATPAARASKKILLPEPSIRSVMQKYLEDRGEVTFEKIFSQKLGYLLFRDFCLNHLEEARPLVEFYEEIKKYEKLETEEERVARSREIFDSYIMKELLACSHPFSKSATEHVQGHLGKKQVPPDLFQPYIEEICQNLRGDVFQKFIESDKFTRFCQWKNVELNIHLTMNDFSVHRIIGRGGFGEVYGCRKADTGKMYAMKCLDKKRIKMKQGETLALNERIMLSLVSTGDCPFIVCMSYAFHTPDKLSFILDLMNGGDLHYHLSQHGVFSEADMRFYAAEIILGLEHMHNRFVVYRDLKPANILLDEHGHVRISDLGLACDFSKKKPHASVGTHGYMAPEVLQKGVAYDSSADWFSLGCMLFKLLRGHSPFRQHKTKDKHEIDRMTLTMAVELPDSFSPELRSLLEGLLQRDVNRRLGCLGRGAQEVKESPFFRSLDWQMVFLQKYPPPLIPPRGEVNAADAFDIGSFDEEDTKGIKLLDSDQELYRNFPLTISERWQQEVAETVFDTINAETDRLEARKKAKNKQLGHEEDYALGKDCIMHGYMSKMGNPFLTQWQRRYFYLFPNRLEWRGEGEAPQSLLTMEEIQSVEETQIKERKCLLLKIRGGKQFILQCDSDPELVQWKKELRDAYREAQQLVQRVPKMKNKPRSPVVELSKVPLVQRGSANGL
For assay [10], the target named is Beta-2 adrenergic receptor (Homo sapiens) (UniProt P07550). In words: agonist-induced loss of surface beta2AR – cell-based, FAP fluorogen, flow cytometry, validation set, pilot screen (AID 504459;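 active means percent response above 42, roughly 3 SD of non-fluorescent test compounds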;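 further: agonist-driven loss of surface beta2AR via internalization measured by FAP dye flow cytometry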). As to conditions: Am2.2-beta2AR cells, at 10 µM, stronger effect = higher value.
Beta-2 adrenergic receptor (Homo sapiens), sequence (P07550 whole entry, looked up): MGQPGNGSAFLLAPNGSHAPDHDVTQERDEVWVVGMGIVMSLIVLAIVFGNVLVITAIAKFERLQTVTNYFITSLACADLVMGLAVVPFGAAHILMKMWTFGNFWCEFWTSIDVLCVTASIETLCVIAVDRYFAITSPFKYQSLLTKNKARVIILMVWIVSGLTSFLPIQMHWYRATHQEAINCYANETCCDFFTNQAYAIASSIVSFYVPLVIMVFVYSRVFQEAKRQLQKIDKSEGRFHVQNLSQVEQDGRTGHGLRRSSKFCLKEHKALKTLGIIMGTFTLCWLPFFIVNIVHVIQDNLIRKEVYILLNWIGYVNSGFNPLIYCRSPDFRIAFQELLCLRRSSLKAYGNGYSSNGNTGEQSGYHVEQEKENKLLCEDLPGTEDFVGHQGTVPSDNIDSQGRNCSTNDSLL
Assay [11] addresses AP-2 complex subunit beta (Homo sapiens) (UniProt P63010). In words: beta-arrestin/AP2 interaction blockers – biochemical, validation set, GST-AP2 beads, flow cytometry, pilot screen (AID 504541;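 active means inhibition above 54%, about 3 SD of non-fluorescent compounds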;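 further: AP2 carries R879A mutation and is captured from E. coli lysate; bead-bound FITC arrestin peptide fluorescence measuring arrestin peptide binding to AP2; 0% = DMSO wells and 100% = excess unlabeled arrestin peptide control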). As to conditions: FITC arrestin peptide, at 10 µM, stronger effect = higher value, AP2 beta2 appendage fragment, R879A mutant.
The nature of assay [12]: cytosolic pH regulators acting via V-ATPase – S. cerevisiae, pHLuorin, HTS validation (AID 504600; in the data active means response above about 15%;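 further: plate controls were DMSO for no effect and reference compound for full effect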). As to conditions: V-ATPase proton transport, at 10 µM, stronger effect = higher value.
For assay [13], the system named is anti-desmoglein-3 scFv antibody binding to human DSG3. In words: blockers of pathogenic pemphigus antibody–desmoglein-3 binding – biochemical, validation compound set, bead-based, flow cytometry, pilot screen (AID 588368;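 active means binding below the plate cutoff, the plate median minus 3 SD, with a reading above zero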;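 further: signal is the median channel fluorescence of bead-bound GFP antibody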). As to conditions: Protein G beads, DSG3-Fc, scFv-GFP binding, at 10 µM, stronger effect = lower value.
A short description of assay [14]: Nile Red efflux blockade in pump-expressing yeast – validation compound set, multiplex, phenotypic, pilot screen (AID 588506;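 active means efflux inhibition above 0.42, the validation set average plus 4 SD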;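 further: Nile Red retained in cells so higher fluorescence means more efflux inhibition; 0 = negative control wells and 1 = enniatin B 25 µM full block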). As to conditions: S. cerevisiae pump-expressing triplex, Nile Red efflux flow cytometry; at 10 µM; stronger effect = higher value; the pumps come from Candida albicans.
For assay [15], the target named is ATP-binding cassette sub-family B member 6 (Homo sapiens) (UniProt Q9NP58). In words: blockers of ABCB6-driven porphyrin uptake – K562-ABCB6 cells, flow cytometry, validation set, pilot screen (AID 588550;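 active means inhibition above the screen-wide mean plus 3 SD, about 51%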;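 further: 0% = DMSO wells and 100% = benzethonium chloride 70 µM positive control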). As to conditions: K562-ABCB6 porphyrin accumulation, 1 h, at 10 µM, stronger effect = higher value.
ATP-binding cassette sub-family B member 6 (Homo sapiens), sequence (Q9NP58 whole entry, looked up): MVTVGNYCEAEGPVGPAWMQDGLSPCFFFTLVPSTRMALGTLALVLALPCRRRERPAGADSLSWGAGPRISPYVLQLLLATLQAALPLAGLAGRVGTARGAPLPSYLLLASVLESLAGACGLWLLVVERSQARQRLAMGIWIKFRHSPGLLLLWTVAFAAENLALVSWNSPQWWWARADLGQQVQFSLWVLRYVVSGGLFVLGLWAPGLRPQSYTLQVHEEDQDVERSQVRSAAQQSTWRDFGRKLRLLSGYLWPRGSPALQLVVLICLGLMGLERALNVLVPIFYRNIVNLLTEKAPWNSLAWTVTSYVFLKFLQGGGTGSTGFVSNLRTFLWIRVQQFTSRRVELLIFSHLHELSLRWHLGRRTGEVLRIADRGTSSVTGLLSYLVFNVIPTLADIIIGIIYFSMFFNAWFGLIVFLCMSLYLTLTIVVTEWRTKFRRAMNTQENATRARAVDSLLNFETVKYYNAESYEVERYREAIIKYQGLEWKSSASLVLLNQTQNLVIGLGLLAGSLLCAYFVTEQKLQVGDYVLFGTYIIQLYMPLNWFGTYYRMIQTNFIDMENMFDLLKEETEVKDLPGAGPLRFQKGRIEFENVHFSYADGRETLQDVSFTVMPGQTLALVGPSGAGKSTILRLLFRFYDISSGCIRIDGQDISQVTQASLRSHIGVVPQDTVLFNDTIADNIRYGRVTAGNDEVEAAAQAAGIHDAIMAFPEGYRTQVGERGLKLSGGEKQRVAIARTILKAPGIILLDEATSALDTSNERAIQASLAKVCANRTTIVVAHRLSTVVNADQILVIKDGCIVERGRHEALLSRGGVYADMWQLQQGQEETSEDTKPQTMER
Assay [16] can be described thus: AML differentiation inducers, ER-HoxA9 marrow cells – cell-based, GFP/MAC1 double positive, flow cytometry, validation set, primary screen (AID 588685;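 active means differentiation response of at least 50%, scaled between solvent and reference control, from cells with both markers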;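 further: compound exposure lasts four days before antibody staining and flow analysis; 0% = DMSO wells and 100% = 5 µM fulvestrant positive control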). As to conditions: stronger effect = higher value, normalized: vehicle 0, fulvestrant 100.

Results filed as inconclusive are left out. Active and inactive are the calls of the source.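 How the source made its calls, unless noted: active means response below a set limit, under 55% cells CD8-positive and vesicle-bound, and CD8 cells' 90th-percentile brightness under 279; inactive means the rest.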

AP-2 complex subunit beta (Homo sapiens), sequence (P63010 whole entry, looked up, the tested form may be a part, one chain of several): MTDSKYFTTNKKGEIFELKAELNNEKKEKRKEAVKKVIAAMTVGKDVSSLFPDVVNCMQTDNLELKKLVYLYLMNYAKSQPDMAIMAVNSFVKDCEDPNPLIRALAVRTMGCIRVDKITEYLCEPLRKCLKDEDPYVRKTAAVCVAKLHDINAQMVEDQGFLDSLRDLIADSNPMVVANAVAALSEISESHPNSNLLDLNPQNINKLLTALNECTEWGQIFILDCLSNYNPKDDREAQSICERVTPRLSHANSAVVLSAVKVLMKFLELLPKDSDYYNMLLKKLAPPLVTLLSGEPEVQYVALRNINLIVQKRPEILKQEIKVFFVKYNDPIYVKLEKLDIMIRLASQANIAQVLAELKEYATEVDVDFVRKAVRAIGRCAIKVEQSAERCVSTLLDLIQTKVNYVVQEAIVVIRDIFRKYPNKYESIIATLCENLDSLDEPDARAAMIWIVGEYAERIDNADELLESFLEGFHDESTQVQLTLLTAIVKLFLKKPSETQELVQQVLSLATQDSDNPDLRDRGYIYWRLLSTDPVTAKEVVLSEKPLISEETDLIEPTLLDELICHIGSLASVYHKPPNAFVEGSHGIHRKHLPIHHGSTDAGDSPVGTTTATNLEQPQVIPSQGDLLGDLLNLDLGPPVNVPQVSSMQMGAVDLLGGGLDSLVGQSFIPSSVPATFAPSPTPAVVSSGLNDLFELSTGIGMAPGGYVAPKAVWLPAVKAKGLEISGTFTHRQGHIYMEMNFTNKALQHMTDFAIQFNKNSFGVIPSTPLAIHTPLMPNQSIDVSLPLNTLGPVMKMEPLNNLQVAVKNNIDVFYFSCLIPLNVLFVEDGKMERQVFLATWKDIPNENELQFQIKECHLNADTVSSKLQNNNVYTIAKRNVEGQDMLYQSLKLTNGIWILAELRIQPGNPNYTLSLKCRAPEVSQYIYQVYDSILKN

As to `O=C(COc1ccccc1)Nc1ccc2c(c1)C(=O)N(CC1CCCO1)C2=O` (stereo not given), the percent of DMSO control GFP in assay [1] is 100% (inactive). The results for the GFP response vs DMSO in [2] and in assay [4] were 102% (inactive) and 113% (inactive), respectively. Also, the percent response of DMSO control in assay [3] was 102% (inactive). In addition, the GFP response, % of DMSO in assay [5] is 106% (inactive). Besides, the double positive events in assay [6] was 61.5%. Moreover, the vesicle binding response in assay [6] is 179% (inactive). Besides, the inhibition in assay [7] was 13.7% (inactive); in [11], 4.36% (inactive); in assay [15] it was -12% (inactive). In assay [8], the superoxide response (% of plate) is 110% (inactive). Besides, in assay [9], the aptamer binding inhibition is 3% (inactive). Moreover, the response was 3.99% (inactive) in [10] and -0.92% (inactive) in assay [12]. For the same molecule, the binding (% of control) in assay [13] is 100% (inactive). Further, the efflux inhibition (fraction of control) in assay [14] was 0.47 (active). Also, the differentiation response in assay [16] is -8.96% (inactive).
Turning to `O=C(Cc1ccccc1[N+](=O)[O-])NCc1ccncc1`, the percent of DMSO control GFP in [1] is 101% (inactive). Further, the GFP response vs DMSO was 101% (inactive) in assay [2] and 97.4% (inactive) in assay [4]. Besides, the percent response of DMSO control in assay [3] was 101% (inactive). In addition, in assay [5], the GFP response, % of DMSO was 97.4% (inactive). Besides, the double positive events in [6] was 63.2%. The vesicle binding response in [6] is 243% (inactive). In addition, the inhibition is 6.4% (inactive) in assay [7], -3.75% (inactive) in assay [11] and 2% (inactive) in [15]. In addition, the superoxide response (% of plate) in [8] is 97.3% (inactive). In assay [9], the aptamer binding inhibition was 7% (inactive). The response in [10] was -1.07% (inactive); in assay [12] it was -1.46% (inactive). Besides, in [13], the binding (% of control) is 98.2% (inactive). Moreover, the efflux inhibition (fraction of control) in [14] was -0.03 (inactive). Also, the differentiation response in assay [16] was -15.2% (inactive).
Turning to `COc1cc(NC(=S)NN2CCN(C)CC2)cc(OC)c1OC`, the percent of DMSO control GFP in assay [1] was 105% (inactive). Further, the results for the GFP response vs DMSO in assay [2] and in assay [4] were 108% (inactive) and 92% (inactive), respectively. The percent response of DMSO control in assay [3] is 116% (inactive). In addition, the GFP response, % of DMSO in [5] is 106% (inactive). In assay [6], this molecule displayed a double positive events of 62.3%. For the same molecule, the vesicle binding response in assay [6] was 240% (inactive). For the same molecule, the values for the inhibition in assay [7], in assay [11] and in assay [15] were 7.85% (inactive), -10.5% (inactive) and 13% (inactive), respectively. Also, the superoxide response (% of plate) in assay [8] is 91.4% (inactive). The aptamer binding inhibition in [9] was 3% (inactive). Besides, the response was -10.5% (inactive) in assay [10] and 2.58% (inactive) in [12]. In addition, the binding (% of control) in assay [13] is 105% (inactive). Besides, the efflux inhibition (fraction of control) in [14] was -0.04 (inactive). For the same molecule, in [16], the differentiation response is 5.13% (inactive).
In the case of `c1cc(-c2ccncc2)ccn1`, the percent of DMSO control GFP in [1] was 99.7% (inactive). Besides, the GFP response vs DMSO in [2] is 95.2% (inactive); in [4], 108% (inactive). The percent response of DMSO control in assay [3] is 106% (inactive). For the same molecule, the GFP response, % of DMSO in assay [5] is 105% (inactive). In addition, the double positive events in assay [6] was found to be 58.3%. The vesicle binding response in [6] is 239% (inactive). Moreover, the inhibition was 0.94% (inactive) in assay [7], 23.8% (inactive) in assay [11] and 4% (inactive) in assay [15]. In addition, the superoxide response (% of plate) in assay [8] is 117% (inactive). Further, the aptamer binding inhibition in assay [9] was 4% (inactive). In addition, the response in assay [10] was 8.34% (inactive); in [12], -5.09% (inactive). The binding (% of control) in assay [13] is 101% (inactive). In addition, the efflux inhibition (fraction of control) in assay [14] was -0.28 (inactive). In assay [16], the differentiation response is 79.2% (active).
Take `COc1ccc(C(=O)Nc2cccnc2)cc1C(=O)Nc1cccnc1`: in [1], the percent of DMSO control GFP is 104% (inactive). The GFP response vs DMSO in [2] and in [4] was 107% (inactive) in each case. Also, the percent response of DMSO control in [3] is 102% (inactive). Also, in assay [5], the GFP response, % of DMSO was 106% (inactive). Further, in [6], the double positive events worked out at 65%. In addition, the vesicle binding response in assay [6] is 191% (inactive). The inhibition in [7] was -3.77% (inactive); in assay [11] it was -14.1% (inactive); in [15], 8% (inactive). Besides, the superoxide response (% of plate) in [8] is 104% (inactive). For the same molecule, the aptamer binding inhibition in assay [9] is 2% (inactive). Also, the response in [10] was 9.93% (inactive); in assay [12], 0.74% (inactive). The binding (% of control) in assay [13] is 99% (inactive). Besides, the efflux inhibition (fraction of control) in [14] was -0.11 (inactive). The differentiation response in [16] is 13% (inactive).

One may read the inhibition as the drop in the measured response relative to a control, in per cent.

(Values after PubChem BioAssay.)
